Hit rate of the full screen: of about 48,000 compounds, about 13,000 (27%) showed an effect of 50% or more. This is one part of the list.
System: Wolbachia pipientis
Experiment: Anti-Wolbachia Cell-Based Screen
Assay type: functional
Parameters: scale not given: in the data most compounds retested in dose-response had high values
Details: 5 µM

Structure (SMILES) | Percent Effect [%]
CC(C)Sc1ccc(N2CCN(Cc3ccccn3)CC2)nn1 | 14.48
CCc1nc(CNc2cc(Cl)ccc2OCC2CCCO2)no1 (configuration not stated) | -12.87
O=C(CCNc1ccc(Br)cn1)NCc1ccncc1 | 2.511
COc1ncc(NS(=O)(=O)c2ccc(OC)c(C)c2)c(OC)n1 | -43.62
Cn1cc(C(=O)NCC2CCN(C(=O)NC3CCCCC3)CC2)cn1 | 90.75
CCCC(=O)N1CCC(C(=O)NCCNc2ncccn2)CC1 | 97.7
Fc1ccc(CN2CCC3(CC2)CC(c2cccnc2)CO3)cc1.O=C(O)C(F)(F)F.O=C(O)C(F)(F)F (configuration not stated) | 97.05
O=C(NCc1cccs1)[C@H]1CO[C@H]2CCN(C3CCCC3)C[C@H]2C1.O=C(O)C(F)(F)F | 106.7
N#Cc1ccc(CNCC2CCN(CCO)CC2)cc1 | -8.382
O=C(c1ccc(Cn2cc(Br)cn2)cc1)N1CCCC1 | 26.22
O=C(NC1CCCC1)N1C[C@H]2CN(c3ccncc3)C[C@@]2(C(=O)O)C1 | -18.18
CCc1nc2n(n1)CC(NCC(=O)Nc1ccc(Cl)cn1)CC2 (configuration not stated) | -9.728
O=c1cc(CN2CCCC2)nc2n1CCCN(S(=O)(=O)C1CC1)C2 | 95.22
CCCC(C)NCc1cccnc1N1CCN(c2ccccn2)CC1 (configuration not stated) | 8.499
Fc1ccc(-c2nnc(CN3CCn4c(nnc4C4CC4)C3)o2)cc1 | -8.144
CC(=O)N1C[C@H]2CCCN(Cc3ccc(C)o3)[C@H]2C1.O=C(O)C(F)(F)F | -21.55
CCC(Nc1ccc(Oc2ccc(C#N)cc2OC)cc1)C(N)=O (configuration not stated) | -15.11
CCC(C(=O)NCC1CCN(c2cnn(C)c(=O)c2)CC1)n1cccn1 (configuration not stated) | 4.446
Cc1cccc2c1nc1n2[C@@H](CNC(=O)CCC(=O)O)COC1 | -14.2
Cc1[nH]c2c(F)cccc2c1CC(=O)N1CCC(NS(C)(=O)=O)CC1 | 3.004
c1cc(NCc2ccsc2)cc(-c2nnc[nH]2)c1 | -4.767
CCc1nc(C)sc1CN1CC[C@](O)(CC)[C@H](O)C1 | 116.1

Structure (SMILES) | Percent Effect [%]
O=C1CCC2(CCCN(C(=O)c3ccoc3)C2)CN1Cc1ccncc1 (configuration not stated) | 9.259
CC(C)c1ocnc1C(=O)Nc1cccc(Cn2ccccc2=O)c1 | 74.78
O=C(O)C(F)(F)F.O=C(c1cccs1)N1CC[C@@H]2CN(C3CCOCC3)CCO[C@@H]2C1 | 103
O=C(Cn1c(=O)oc2ccccc21)NCC(O)c1ccc2c(c1)CCO2 (configuration not stated) | -5.514
CC(C)Nc1ncnc2c1CCN(C(=O)NCc1cccnc1)CC2.O=C(O)C(F)(F)F | -1.871
CS(=O)(=O)C1CCN(S(=O)(=O)c2ccc(F)c(F)c2)C1 (configuration not stated) | 88
Cc1nc(CN2CCCC(CCc3cccc(C(F)(F)F)c3)C2)co1 (configuration not stated) | -5.657
Cc1noc(CNc2cc3c(cc2Cl)OCCCO3)n1 | 2.534
CCc1[nH]ncc1C(=O)N1CCCC(n2ccnc2C(C)C)C1 (configuration not stated) | -14.63
COc1ccc(CN2CC3(CCNCC3)CCC2=O)c(F)c1F | -14.66
CCc1ncc(-c2nccn2-c2cccc(CC(=O)O)c2)cn1 | -3.277
Cc1nn(C)c(N2CCOCC2)c1CNCc1ccccc1CO | 115.8
O=c1[nH][nH]cc1-c1ccnc(NCCc2cccnc2)n1 | 116.1
c1csc(N2CCCN(c3ncnc4sccc34)CC2)n1 | 165.2
O=C(CN1CCc2cncnc2C1)NCCOc1ccccc1 | -0.7298
CCCOCC(=O)N1CCCC(c2nnc(CN3CCCCC3)n2C)C1 (configuration not stated) | -4.962
CCN(Cc1cccc(NC(=O)COC)c1)C(C)=O | -0.3601
CCN(CC(=O)NC(C)C)S(=O)(=O)N1CCCCC1C (configuration not stated) | -3.982
CC(C)c1csc(C2CCCN(C(=O)c3ccc(=O)n(C)c3)C2)n1 (configuration not stated) | 2.326
O=C1NCC(CN2CCc3onc(-c4ccc(C(F)(F)F)cc4)c3C2)O1 (configuration not stated) | 4.598
O=C(c1ccc2[nH]ccc2c1)N1CCCCC1c1nc[nH]n1 (configuration not stated) | 5.747
Cc1ccn(CCNc2ncnc3c2CCN(S(C)(=O)=O)CC3)n1 | 5.573

Structure (SMILES) | Percent Effect [%]
CN(Cc1ccccc1F)C(=O)CS(=O)(=O)Cc1ccc(Cl)c(Cl)c1 | 6.215
CC(=O)NCC(=O)N1CCOC2(CCCN(c3cccnc3)C2)C1.O=C(O)C(F)(F)F (configuration not stated) | -5.55
CCc1cnc(N)nc1N1CCN(C(C)=O)CC1 | -3.404
C[C@@H]1CN(C(=O)c2ccc[nH]2)C[C@]12CCN(CCN1CCCC1)C2=O.O=C(O)C(F)(F)F | 108.3
O=C(CCC1CCCN(S(=O)(=O)C2CC2)C1)Nc1ccc(Cl)cc1 (configuration not stated) | 0.5143
Cc1ccc(-c2csc(N)c2C#N)cc1 | -4.785
CC(NC(=O)CCN1CCOC1=O)(c1ccccc1)c1ccccc1 | 8.215
COc1cc(N2CCC3(CC2)C(c2ccncc2)CC(=O)N3C)ncn1 (configuration not stated) | 16.73
CNC(=O)[C@@H](c1ccccc1F)N1CCC[C@H]1C(=O)NC1CC1.Cl | 0.6767
O=C(O)C1CCN(C[C@H]2CC[C@@H](Cc3ccc4c(c3)OCO4)O2)CC1 | 4.381
O=C(c1ccoc1)N1CCOCC2(CCN(Cc3cccs3)C2)C1 (configuration not stated) | 98.93
O=C1CC2(CCCCN2C(=O)c2cccs2)CN1CC1CC1 (configuration not stated) | 78.16
O=C(O)c1nn(CC2CC2)c2c1CN(S(=O)(=O)c1cccnc1)CC2 | -14.04
COC(=O)c1ccc(C(=O)NCc2ccco2)nc1 | -23.57
c1ccc(CCN2CCCC2c2ccnc(Nc3cnccn3)n2)cc1 (configuration not stated) | 169.2
COc1ncc(C2(O)CCN(Cc3cc(F)ccc3F)CC2)c(OC)n1.Cl | 106.6
COc1ccccc1CC(=O)NCc1c(C)nc2cc(=O)[nH]n2c1C | -0.07038
CCN1CC(C(=O)N2CCC(Oc3ccccc3Cl)CC2)CC1=O (configuration not stated) | 19.99
CC(=O)c1ccc(N2CCCC(CO)(CCc3ccccc3)C2)nc1 (configuration not stated) | 11.39
COc1cc(C)c(C)cc1S(=O)(=O)NCC(O)c1cccn1C (configuration not stated) | -4.325
O=C(Nc1ccccc1)[C@H]1O[C@H](CCN2CCCCC2)CC[C@@H]1O | -9.518
CC(=O)N1CC2(CCCCN2Cc2ccc(Cl)cc2)Cc2ccccc21 (configuration not stated) | 100.4

Structure (SMILES) | Percent Effect [%]
O=C1CCC(=O)N1CCN1CCN(c2cc(F)ccc2F)CC1 | -16.23
CC(=O)N1CCOC2(CCN(C(=O)c3cnoc3C)CC2)C1 | 6.241
Cn1cnc2c1CCN(c1ccnc(-c3ccccc3)n1)C2 | -10.53
CCc1cnc(N2CCN(Cc3ccncc3)CC2)s1 | -22.29
Cn1cc(-c2ncnc3c2CCN(C(=O)c2cnccn2)CC3)cn1 | 113
COC(=O)CCNC(=O)c1cc(Br)c2c(c1)OCCO2 | -24.52
O=C(c1csc(-c2ccccn2)n1)N1CCCC1Cn1cccn1 (configuration not stated) | 108.1
NC(=O)CN(CC(=O)NCc1cccc(Cl)c1)C1CCCC1 | 3.155
CC(=O)N1CCN(c2cc(CCNC(=O)C(C)C)nc(C3CC3)n2)CC1 | 74.84
COc1cc(C)nc(N2CCN(C(=O)CCc3nccs3)CC2)n1 | -2.127
CC1(CCC(=O)N2CCC(n3cc(C4(O)CCCC4)nn3)CC2)CC1 | 8.722
CO[C@H]1COCCN(C(=O)c2ccc(C(F)(F)F)cc2)C1 | -0.5949
Cc1nccc(NCc2cncc3c2CCN(CC2CCOC2)C3)n1.Cl.Cl (configuration not stated) | 113.7
CN(C)[C@@H]1CCN(c2ncccn2)[C@H]1Cc1cccnc1.O=C(O)C(F)(F)F.O=C(O)C(F)(F)F | 5.907
CS(=O)(=O)NC1CCN(C(=O)c2ccc(Br)cc2)C1 (configuration not stated) | 2.662
Cc1ccc(OCC2CCCN(c3cc(C(N)=O)ccn3)C2)cc1 (configuration not stated) | 0.1163
COc1cc(N2CCC3(CC2)OCC(=O)NC3C)ncn1 (configuration not stated) | 115.6
O=c1cc(-c2ccncc2)nc(-c2ccc(CN3CC[C@H](O)C3)cc2)[nH]1 | 9.166
O=C(C1CCCC1)N1CCC(C2CCN(Cc3ccc(Cl)cc3)C2)CC1 (configuration not stated) | 14.43
NC(=O)Nc1cccc(CNC(=O)CCCc2ccccc2)c1 | 3.307
Cc1nnc(N2CCC(CN(C)C(C)C)CC2)c(C#N)c1C | 6.063
CCN1CCCC12CCN(C(=O)c1ccsc1)CC2.O=C(O)C(F)(F)F | -19.39

Structure (SMILES) | Percent Effect [%]
CCn1nc(CC(C)C)cc1C(=O)NCCCOC | -13.1
CC(=O)N1CCN(C(=O)CNc2ccc3sccc3c2)CC1 | -10.18
O=C(O)C(F)(F)F.O=C(c1ccno1)N1CCO[C@@H]2CC(COCc3ccccn3)C[C@H]21 (some centres not stated) | 99.5
Cc1nc(C)n(C2CCCN(C(=O)c3ccc(F)cc3F)C2)n1 (configuration not stated) | 4.826
Cc1cc(CN2CCCC(Cn3cncn3)C2)no1 (configuration not stated) | 117
O=C(O)C(F)(F)F.O=c1cc(CNS(=O)(=O)C2CC2)nc2n1CCCN(CC1CC1)C2 | 107
Cc1cnn(CC2CCCN2C(=O)c2cccnc2N(C)C)c1 (configuration not stated) | -3.738
CC(C)(C)CNC[C@H]1Cn2c(-c3ccccc3)cnc2CO1 | -15.45
Cc1oncc1C(=O)N1CC2CC1(C(=O)NCc1ccco1)C2 | -19.28
CC(C)COCC(NC(=O)c1ccccn1)c1ccco1 (configuration not stated) | 12.33
CN(C)C(=O)N1CCN(Cc2noc(Cc3ccccc3)n2)CC1 | -7.499
CN(C)c1cnn(CC(=O)N2CCN(Cc3cccs3)CC2)c(=O)c1 | 2.186
CCOc1ncccc1CNCc1c(C(C)C)nn(C)c1N(C)C | 98.21
O=c1ccc2c(n1Cc1cccnc1)CCC(NCc1cccnc1)C2 (configuration not stated) | -5.878
CCc1ccsc1C(=O)NC(C#N)CC(C)C (configuration not stated) | 102.3
Cc1ccc(NC(=O)CN2CCCNC2=O)c(SC(F)(F)F)c1 | -6.443
CC(C)(O)CCc1cccc(C(=O)N2CCC3(CCO3)CC2)c1 | 8.25
COCc1ccccc1NC(=O)NCc1ccc(OCC2CC2)nc1 | 7.542
Cc1nc2ncnn2c2ccn(-c3cccnc3O)c(=O)c12 | -8.283
